Shown are actives, neighbours in structure and some others; about 3.7% of the full set was active somewhere.
Bead autofluor = flagged as autofluorescent in microsphere protease counterscreen; 3.1% of 360,000 active; compound autofluorescence counterscreen, microsphere flow cytometry; stronger effect = higher value; AID 624483; fluorescence intensity (test concentration not listed); in the data active means fluorescence intensity above about 16000; inconclusive means no clear call, values can overlap the other calls
Anthrax LF inh2 = Bacillus anthracis LF protease inhibitors, primary screen, biochemical, multiplex microsphere, MLPCN library. Lethal factor (Bacillus anthracis), P15917. multiplex microsphere protease cleavage assay. inhibition, % at 10 µM. 0.12% of 360,000 active; further: plate controls were buffer without enzyme for full effect and enzyme alone for no effect
Target sequence (P15917 whole entry, looked up): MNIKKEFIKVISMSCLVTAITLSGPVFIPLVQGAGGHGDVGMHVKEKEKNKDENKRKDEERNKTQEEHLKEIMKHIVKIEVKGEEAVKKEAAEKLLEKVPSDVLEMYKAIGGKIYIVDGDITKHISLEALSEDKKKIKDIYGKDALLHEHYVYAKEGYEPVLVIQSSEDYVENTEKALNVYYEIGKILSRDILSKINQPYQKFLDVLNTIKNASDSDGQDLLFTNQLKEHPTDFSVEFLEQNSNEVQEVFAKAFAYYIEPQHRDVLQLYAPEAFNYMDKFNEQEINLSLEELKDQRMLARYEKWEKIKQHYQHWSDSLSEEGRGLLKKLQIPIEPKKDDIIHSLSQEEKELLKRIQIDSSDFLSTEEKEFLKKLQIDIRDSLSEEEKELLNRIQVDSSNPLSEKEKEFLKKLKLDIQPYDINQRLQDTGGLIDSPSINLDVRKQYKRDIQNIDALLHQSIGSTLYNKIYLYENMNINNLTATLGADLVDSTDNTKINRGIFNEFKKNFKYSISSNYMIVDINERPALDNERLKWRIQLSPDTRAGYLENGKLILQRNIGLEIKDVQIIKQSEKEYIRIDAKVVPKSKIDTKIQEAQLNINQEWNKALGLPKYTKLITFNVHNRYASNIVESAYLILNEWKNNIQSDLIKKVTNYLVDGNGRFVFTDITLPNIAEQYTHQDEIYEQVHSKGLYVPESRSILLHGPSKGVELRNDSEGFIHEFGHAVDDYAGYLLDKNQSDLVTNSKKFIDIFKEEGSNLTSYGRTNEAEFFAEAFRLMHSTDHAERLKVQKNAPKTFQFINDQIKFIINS
BJeLR viability = MLPCN primary cell-based screen for lethality selective to Ras in HRASV12 cells; BJeLR (HRASV12) viability, CellTiter-Glo ATP luminescence, 48 h; inhibition, % (concentration not given with the values); 0.17% of 300,000 active; AID 1554, 2009; in the data active means inhibition above about 50%; inconclusive means no clear call, values can overlap the other calls
BoNT A protease = BoNT/A light chain protease inhibitors, primary screen, biochemical, flow cytometry, MLPCN library. Botulinum neurotoxin type A light chain protease (Clostridium botulinum A str. ATCC 3502). multiplex microsphere protease substrate cleavage. inhibition, % at 10 µM. 0.17% of 360,000 active. AID 588499, 2011; further: plate controls were buffer without enzyme for full effect and enzyme alone for no effect
Vc quorum ag = inducers of Vibrio cholerae quorum light production without autoinducers, primary screen, BH1578 luxS cqsA deficient, single point; AID 588436, 2011; activation, % at 18.7 µM; V. cholerae BH1578 lux reporter, luminescence, 6 h; 0.16% of 350,000 active; in the data active means activation mostly above about 9.7%, no sharp cut-off; inconclusive means no clear call, values can overlap the other calls; inactive means mostly below about 3.7%
BoNT F protease = BoNT/F light chain protease inhibitors, primary screen, biochemical, flow cytometry, MLPCN library; Botulinum neurotoxin type F light chain protease (Clostridium botulinum); Multiplex microsphere protease cleavage assay; inhibition, % at 10 µM; 0.22% of 360,000 active; AID 588497, 2011; in the data active means inhibition above about 35%, passing the limit was not always enough; inconclusive means no clear call, values can overlap the other calls; further: plate controls were buffer without enzyme for full effect and enzyme alone for no effect
The depositor's hits bear a star. Unless noted, no stated cut-off is given here; in the data, active means inhibition above about 30%; inconclusive means no clear call, values can overlap the other calls; inactive means below that.

How did O=C(Nc1nccs1)c1cc2sccc2n1Cc1ccc(F)cc1 do in these assays?
Bead autofluor: 16836*; Anthrax LF inh2: 1; BJeLR viability: 14; BoNT A protease: inconclusive; Vc quorum ag: inactive; BoNT F protease: -3

What do the screens show for `O=C(Nc1c(-c2ccccc2)nc2ccccn12)c1cccc(F)c1`?
Bead autofluor: 3930; Anthrax LF inh2: -16; BJeLR viability: -2; BoNT A protease: -1; Vc quorum ag: 1; BoNT F protease: 36*

Results for Cc1ccc(C(=O)Nc2c3c(nn2C(C)(C)C)CS(=O)(=O)C3)cc1C ?
Bead autofluor: 20652*; Anthrax LF inh2: -1; BJeLR viability: 1; BoNT A protease: -2; Vc quorum ag: 0; BoNT F protease: -2

Results for CC(=O)CSc1nc(C(F)(F)F)cc(=O)n1-c1ccccc1 ?
Bead autofluor: 20676*; Anthrax LF inh2: -2; BJeLR viability: -6; BoNT A protease: -1; Vc quorum ag: inactive; BoNT F protease: -3

Results for Cc1cc(C(=O)Nc2ccc(S(=O)(=O)Nc3nccs3)cc2)c(C)o1 ?
Bead autofluor: 24552*; Anthrax LF inh2: -2; BJeLR viability: 2; BoNT A protease: -2; Vc quorum ag: 0; BoNT F protease: -3

How did O=C1NC[C@H](Cc2ccccc2)N(C[C@@H]2CCCN2C[C@H](Cc2ccc(O)cc2)N2C[C@H](Cc3ccccc3)N(CCc3ccccc3)C(=O)C2=O)C1=O do in these assays?
Bead autofluor: 5629; Anthrax LF inh2: -11; BoNT A protease: 0; BoNT F protease: 0

What do the screens show for `COc1ccccc1NC(=O)CCC(=O)Nc1ccccc1OC`?
Bead autofluor: 3301; Anthrax LF inh2: 2; BJeLR viability: -2; BoNT A protease: 1; Vc quorum ag: inactive; BoNT F protease: 4

How did COc1cc(/C=C2\C(=O)ON=C2c2ccccc2)cc(OC)c1OC do in these assays?
Bead autofluor: 2967; Anthrax LF inh2: 1; BJeLR viability: -1; BoNT A protease: 0; Vc quorum ag: active; BoNT F protease: -5

How did CCOC(=O)CSc1nnc(-c2ccc(S(=O)(=O)N3CCOCC3)cc2)n1-c1ccccc1 do in these assays?
Bead autofluor: 4465; Anthrax LF inh2: 1; BJeLR viability: 3; BoNT A protease: -1; Vc quorum ag: 0; BoNT F protease: -6

How did COc1ccccc1CNC(=O)Nc1nnc([C@H]2C[C@H](O)[C@@H](CO)O2)s1 do in these assays?
Bead autofluor: 3451; Anthrax LF inh2: -2; BoNT A protease: 0; Vc quorum ag: inactive; BoNT F protease: 3

What do the screens show for `CCc1ccc(CN(Cc2cccnc2)C(=O)/C=C/c2ccc(OC)cc2)cc1`?
Bead autofluor: 7958; Anthrax LF inh2: -5; BJeLR viability: 1; BoNT A protease: 6; Vc quorum ag: 0; BoNT F protease: -46

What do the screens show for `CC1CCCCN1S(=O)(=O)c1ccc(NC(=O)c2ccco2)cc1` (stereo not given)?
Bead autofluor: 20490*; Anthrax LF inh2: -1; BJeLR viability: -1; BoNT A protease: inconclusive; Vc quorum ag: inactive; BoNT F protease: -3

What do the screens show for `CC(C)OP(=O)(OC(C)C)C(NC(=O)c1ccc(Br)cc1)c1ccccc1` (stereo not given)?
Bead autofluor: 21425*; Anthrax LF inh2: -1; BJeLR viability: 6; BoNT A protease: -2; Vc quorum ag: inactive; BoNT F protease: -1

How did C=CC(=O)N=c1sc2ccccc2n1-c1ccccc1 do in these assays?
Bead autofluor: 4086; Anthrax LF inh2: 6; BJeLR viability: -2; BoNT A protease: 0; Vc quorum ag: 0; BoNT F protease: -7

What do the screens show for `CCC(=O)N1CCCC1(C)C(=O)NCc1ccc(SC)cc1` (stereo not given)?
Bead autofluor: 3906; Anthrax LF inh2: -7; BoNT A protease: 0; Vc quorum ag: inactive; BoNT F protease: 0

Results for Clc1ccccc1OCCCCN1CCCC1 ?
Bead autofluor: 20741*; Anthrax LF inh2: -5; BJeLR viability: -2; BoNT A protease: 9; Vc quorum ag: inactive; BoNT F protease: 7

How did CC(NC(=O)c1cccc(S(=O)(=O)N(C)c2ccccc2)c1)c1cccnc1 (stereo not given) do in these assays?
Bead autofluor: inconclusive; Anthrax LF inh2: -1; BoNT A protease: 1; Vc quorum ag: -1; BoNT F protease: 2

Results for CS(=O)(=O)N(CC(=O)N1CCCC1)c1ccc2c(c1)OCCO2 ?
Bead autofluor: 21840*; Anthrax LF inh2: 1; BJeLR viability: -22; BoNT A protease: 5; Vc quorum ag: 0; BoNT F protease: 4

What do the screens show for `N=c1c2c(-c3ccccc3)c(-c3ccccc3)n(Cc3ccco3)c2ncn1CCCN1CCOCC1`?
Bead autofluor: 4305; Anthrax LF inh2: -2; BJeLR viability: -3; BoNT A protease: 0; Vc quorum ag: inactive; BoNT F protease: 6

Results for COc1ccc(-c2nc3c4ccccc4ccn3c2Cc2cccc(F)c2)cc1OC ?
Bead autofluor: 6649; Anthrax LF inh2: -1; BoNT A protease: 0; BoNT F protease: -11

Results for CN(c1ccccc1C(=O)Nc1cccc(Cl)c1Cl)S(C)(=O)=O ?
Bead autofluor: 22508*; Anthrax LF inh2: -2; BJeLR viability: 4; BoNT A protease: 0; Vc quorum ag: -1; BoNT F protease: 0

How did Cc1ccccc1-c1nc(CN2CCC(C(=O)NCCCN3CC(C)CC(C)C3)CC2)c(C)o1 (stereo not given) do in these assays?
Bead autofluor: 22754*; Anthrax LF inh2: -2; BJeLR viability: 2; BoNT A protease: 0; Vc quorum ag: -2; BoNT F protease: 0

How did Cc1cc(C)cc(NC(=O)CN2CCN(c3ccccn3)CC2)c1 do in these assays?
Bead autofluor: 2709; Anthrax LF inh2: 0; BJeLR viability: 1; BoNT A protease: 0; Vc quorum ag: -2; BoNT F protease: -1

Results for COC(=O)c1[nH]c2cc(OC)ccc2c1NC(=O)CCN1CCN(c2ccccc2)CC1 ?
Bead autofluor: 23523*; Anthrax LF inh2: -2; BJeLR viability: 1; BoNT A protease: 0; Vc quorum ag: inactive; BoNT F protease: 1

Results for COCCN1CSC(=S)N(Cc2ccco2)C1 ?
Bead autofluor: 21084*; Anthrax LF inh2: 0; BJeLR viability: 3; BoNT A protease: 4; Vc quorum ag: 0; BoNT F protease: 6

Results for COc1ccc(-n2c(=O)cc(N3CCN(c4ccccc4OC)CC3)[nH]c2=O)cc1 ?
Bead autofluor: 9718; Anthrax LF inh2: -2; BoNT A protease: 0; Vc quorum ag: inactive; BoNT F protease: 2

How did COc1ccc(-n2c(O)c(C=NCc3ccc4c(c3)OCO4)c(=O)[nH]c2=O)cc1 do in these assays?
Bead autofluor: 6012; Anthrax LF inh2: -1; BJeLR viability: -1; BoNT A protease: 2; Vc quorum ag: 0; BoNT F protease: 11

How did CCS(=O)(=O)N1CCCC(c2nc(-c3cccc(OC)c3)no2)C1 (stereo not given) do in these assays?
Bead autofluor: 23563*; Anthrax LF inh2: -2; BJeLR viability: 0; BoNT A protease: -1; Vc quorum ag: 0; BoNT F protease: 0

From PubChem BioAssay
